# Laboratory results reported in PubChem BioAssay (EPA / NIEHS).
# Inconclusive results are not listed. Activity calls are given as the source filed them. How the source made its calls: active means hit-call score of the fitted dose curve at least 0.9, where 1 is the maximum; inconclusive means response in the unintended direction; inactive means score below 0.9.
# Legend:
# [1] = molecular target: human Vascular Endothelial Growth Factor Receptor 1 (VEGFR1), FLT1 (gene 2321) (UniProt P17948); assay: NVS_ENZ_hVEGFR1: NovaScreen (NVS) Enzymatic Assay for human Vascular Endothelial Growth Factor Receptor 1 (VEGFR1) (AID 2283226)
# Experimental: NVS_ENZ_hVEGFR1 is a biochemical, single-readout assay that uses extracted gene-proteins in a cell-free assay. Measurements were taken 1 hour after chemical dosing in a 384-well plate.NVS_ENZ_hVEGFR1 is one of one assay component(s) measured or calculated from the NVS_ENZ_hVEGFR1 assay. It is designed to make measurements of enzyme activity, a form of enzyme reporter, as detected with fluorescence intensity signals by Fluorescence and electrophoretic mobility shift technology.Data from the assay component NVS_ENZ_hVEGFR1 was analyzed into 1 assay endpoint. This assay endpoint, NVS_ENZ_hVEGFR1, was analyzed in the positive analysis fitting direction relative to DMSO as the negative control and baseline of activity. Using a type of enzyme reporter, loss-of-signal activity can be used to understand changes in the enzymatic activity as they relate to the gene FLT1. Furthermore, this assay endpoint can be referred to as a primary readout, because this assay has produced multiple assay endpoints where this one serves a enzymatic activity function. To generalize the intended target to other relatable targets, this assay endpoint is annotated to the kinase intended target family, where the subfamily is receptor tyrosine kinase. […]
# [2] = molecular target: human Adenosine A1 Receptor (AdoRA1), ADORA1 (gene 134) (UniProt P30542); assay: NVS_GPCR_hAdoRA1: NovaScreen (NVS) G Protein-Coupled Receptor Assay for human Adenosine A1 Receptor (AdoRA1) (AID 2283254)
# Method in brief: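 Each chemical is first tested twice at 25 uM, actives later in dilution series, against a radioligand bound to human cortex membranes; after 1 h, filter-retained counts are compared with DMSO controls, lower signal indicating displacement.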
# Chain of human Adenosine A1 Receptor (AdoRA1), ADORA1 (gene 134) (P30542 whole entry, looked up): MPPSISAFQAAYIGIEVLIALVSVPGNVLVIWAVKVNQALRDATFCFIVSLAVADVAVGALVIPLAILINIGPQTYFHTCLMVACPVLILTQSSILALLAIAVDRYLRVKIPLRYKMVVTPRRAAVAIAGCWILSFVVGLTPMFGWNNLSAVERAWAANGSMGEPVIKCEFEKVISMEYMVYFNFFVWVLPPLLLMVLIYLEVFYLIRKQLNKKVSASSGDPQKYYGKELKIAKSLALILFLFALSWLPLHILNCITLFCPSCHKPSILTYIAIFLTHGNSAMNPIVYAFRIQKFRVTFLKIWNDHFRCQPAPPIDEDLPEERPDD
# Chain of human Vascular Endothelial Growth Factor Receptor 1 (VEGFR1), FLT1 (gene 2321) (P17948 whole entry, looked up): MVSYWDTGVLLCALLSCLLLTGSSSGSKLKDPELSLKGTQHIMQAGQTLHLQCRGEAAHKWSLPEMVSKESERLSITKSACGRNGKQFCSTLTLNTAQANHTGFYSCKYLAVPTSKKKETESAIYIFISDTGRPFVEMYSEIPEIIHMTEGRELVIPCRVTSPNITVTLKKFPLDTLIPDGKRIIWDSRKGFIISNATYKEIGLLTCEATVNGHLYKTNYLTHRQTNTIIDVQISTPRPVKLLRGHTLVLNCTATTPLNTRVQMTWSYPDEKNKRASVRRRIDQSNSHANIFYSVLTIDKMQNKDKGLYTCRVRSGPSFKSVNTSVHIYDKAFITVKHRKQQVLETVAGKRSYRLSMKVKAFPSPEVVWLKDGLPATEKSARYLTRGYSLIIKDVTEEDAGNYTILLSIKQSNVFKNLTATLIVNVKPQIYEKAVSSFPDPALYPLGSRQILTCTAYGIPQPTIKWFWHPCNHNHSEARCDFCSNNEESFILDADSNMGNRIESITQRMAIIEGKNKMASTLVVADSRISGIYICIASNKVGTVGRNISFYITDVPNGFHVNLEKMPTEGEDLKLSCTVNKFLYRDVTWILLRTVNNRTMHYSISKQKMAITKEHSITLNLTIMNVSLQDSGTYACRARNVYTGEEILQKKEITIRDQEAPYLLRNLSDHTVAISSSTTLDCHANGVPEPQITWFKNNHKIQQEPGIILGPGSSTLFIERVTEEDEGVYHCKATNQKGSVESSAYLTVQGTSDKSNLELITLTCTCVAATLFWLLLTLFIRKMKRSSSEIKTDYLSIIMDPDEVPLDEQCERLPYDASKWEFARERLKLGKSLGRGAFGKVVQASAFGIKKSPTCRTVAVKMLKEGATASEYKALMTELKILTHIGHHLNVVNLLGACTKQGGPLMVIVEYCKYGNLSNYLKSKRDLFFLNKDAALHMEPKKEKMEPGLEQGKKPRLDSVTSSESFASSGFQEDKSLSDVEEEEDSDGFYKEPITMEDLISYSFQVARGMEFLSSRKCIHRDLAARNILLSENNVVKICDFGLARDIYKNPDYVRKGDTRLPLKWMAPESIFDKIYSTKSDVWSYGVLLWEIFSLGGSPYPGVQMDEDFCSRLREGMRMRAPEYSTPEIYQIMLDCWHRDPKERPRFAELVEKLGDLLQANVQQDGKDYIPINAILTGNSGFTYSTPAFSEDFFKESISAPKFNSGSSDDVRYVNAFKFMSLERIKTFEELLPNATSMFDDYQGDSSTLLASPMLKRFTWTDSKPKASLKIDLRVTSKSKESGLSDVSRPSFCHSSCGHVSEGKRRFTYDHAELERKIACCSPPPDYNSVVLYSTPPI
compound,measurement,setting,value
c1ccc2c(c1)c1cccc3ccc4cccc2c4c31,outcome,[1],inactive
COc1cc2ncnc(Nc3cccc(Cl)c3)c2cc1OC,AC50,[1],1.27 µM (active)
same,AC50,[2],9.94 µM (active)
Cc1c(Cl)c(=O)oc2cc(O)ccc12,outcome,[2],inactive
